Only some compounds are listed: those with a hit (about 19% of all), similar ones and a draw of the others.
HepG2 tox: counter-screen for TGF-b inhibitors: cytotoxicity in HepG2 cells. HepG2 CAGA-GFP viability, ATP luminescence, 18 h. 410,000 compounds, 0.76% hits. Potency, µM (doses to about 46.1 µM), actives largely listed as cytotoxic. AID 588856
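CellTiter-Glo luminescence gave cytotoxicity after 18 hours at 37 degrees C. The cells were HepG2 CAGA-GFP in 1% FBS DMEM, stimulated with 500 pg/mL TGF-beta after compound addition. %Activity was normalised to no-cell wells (complete cell-killing) and DMSO (no toxicity), and curves were fitted and classified.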
TDP1 cell CPT: DT40-hTDP1 cell growth loss with CPT | 420,000 compounds, 12% hits | Potency, µM (titrated, usually from 46.2 µM), most hits filed as inhibitors | chicken DT40 Tdp1-/-;hTDP1 cells + 20 nM CPT, ATP luminescence, 48 h; further: nearly all actives have a fitted effect of over 55% in size
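Chicken DT40 Tdp1-/- cells complemented with human TDP1, 400 cells/well, exposed to compounds plus 20 nM camptothecin for at least 48 h at 37 C; viability read as ATP content by CellTiter-Glo luminescence.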
S-ASM inh: inhibitors of human secretory acid sphingomyelinase. placental ASM, HMU-PC fluorogenic substrate, 60 min. AID 504937. Potency, µM (top dose mostly 57.5 µM), hits mostly inhibitors. 340,000 compounds, 0.006% hits
Target sequence (P17405 47-631 limits assumed): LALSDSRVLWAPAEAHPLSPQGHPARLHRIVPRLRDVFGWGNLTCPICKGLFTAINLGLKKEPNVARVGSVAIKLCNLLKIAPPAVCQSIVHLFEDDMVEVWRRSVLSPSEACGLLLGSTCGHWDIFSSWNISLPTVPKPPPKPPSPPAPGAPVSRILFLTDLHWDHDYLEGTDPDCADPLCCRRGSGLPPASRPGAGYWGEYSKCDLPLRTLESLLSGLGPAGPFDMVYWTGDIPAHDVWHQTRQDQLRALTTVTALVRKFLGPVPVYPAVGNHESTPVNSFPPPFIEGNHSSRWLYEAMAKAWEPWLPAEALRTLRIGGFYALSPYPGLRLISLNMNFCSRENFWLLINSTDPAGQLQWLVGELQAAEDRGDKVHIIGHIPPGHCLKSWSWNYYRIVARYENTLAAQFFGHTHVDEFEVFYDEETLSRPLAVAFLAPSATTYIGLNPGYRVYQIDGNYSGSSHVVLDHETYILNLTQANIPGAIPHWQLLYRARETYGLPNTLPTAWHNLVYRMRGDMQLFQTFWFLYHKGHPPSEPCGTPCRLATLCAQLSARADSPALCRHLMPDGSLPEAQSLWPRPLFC
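Fluorogenic HMU-PC substrate (9 uM final) is turned over by placental ASM in 60 min at 37 C after a 10 min compound preincubation. Reaction ended by alkaline stop (pH 10), with fluorescence read at 386/447 nm.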
IL-1B inflam inh: blocks inflammasome-driven IL-1 beta release. THP-1 LPS/ATP IL-1B secretion, AlphaLISA, 16 h; hits give low values. activity change, % at 57.5 µM. 360,000 compounds, 4.7% hits. AID 743279; in the data active means activity change below about -50%; inconclusive means mostly about -30% to -49%
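THP-1 cells pretreated 1 hr with compounds (up to 57.5 uM final), then stimulated with LPS (250 ng/mL final) plus ATP (1.25 mM final); secreted IL-1B measured by AlphaLISA after 16 hr, decreased signal indicating inhibition.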
TGFb SMAD3 inh: TGF-b pathway inhibition; HepG2 CAGA-GFP TGF-b/SMAD3 reporter, GFP fluorescence, 18 h; TGF-beta stimulated, 500 pg/mL final; Potency, µM (titrated, usually from 46.1 µM), usual class: inhibitors; 410,000 compounds, 1.2% hits; further: nearly all actives have a fitted effect of over 65% in size
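HEPG2 CAGA-GFP, 1000 cells/well; 2 h settle, 37 C; cpd via pin tool; TGF-b 500 pg/mL final; 18 h, 37 C; GFP imaging ex488/em500-530; %Activity normalised to -TGF-b and +DMSO controls; CRC fit, curve class.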
TDP1 cell noCPT: qHTS for Inhibitors of human tyrosyl-DNA phosphodiesterase 1 (TDP1): qHTS in cells in absence of CPT | 420,000 compounds, 15% hits | AID 686978, 2013 | Potency, µM (titrated, usually from 46.2 µM), most hits filed as inhibitors | DT40 Tdp1-/- hTDP1 cells, no CPT, ATP luminescence, 48 h; further: nearly all actives have a fitted effect of over 55% in size
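Seeded 400 DT40-hTDP1 cells/well (vehicle DMSO, no 20 nM CPT); pinned compounds; ≥48 hr at 37 °C; CellTiter-Glo luminescence as viability measure.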
Hits are given with their value; n = inactive; u = inconclusive; x = no result shown. Unless noted, the call rests on the fitted dose curve; in most records, active means well fitted curve in the direction sought with a large enough effect; inconclusive means small, poorly fitted or top-dose-only effect, or another doubt; inactive means no such curve, though single readings can be large; an effect the other way counts as inactive or inconclusive.

SMILES	HepG2 tox	TDP1 cell CPT	S-ASM inh	IL-1B inflam inh	TGFb SMAD3 inh	TDP1 cell noCPT
CN1CCC(NC(=O)c2cc(-c3cccc(Br)c3)nc3ccccc23)CC1	n	u	n	-79	n	u
COc1ccc(S(=O)(=O)N(C)C[C@H]2Oc3cc(Br)ccc3S(=O)(=O)N([C@H](C)CO)C[C@H]2C)cc1	n	u	x	n	n	20.6µM
CCN(CC(=O)N1CCC(C(N)=O)CC1)S(=O)(=O)c1ccc(Cl)cc1	n	n	n	n	n	n
CC1(C)Cc2c(cnn2-c2ccc(F)cc2)C(NC(=O)CCN2CCCC2=O)C1 (stereo not given)	n	18.4µM	n	n	n	u
Cc1ccc(Cn2nnc3c(=O)[nH]c(C4CCN(S(=O)(=O)c5ccc(C)cc5)CC4)nc32)cc1	n	n	n	u	u	u
COc1ccc(CCNC(=O)C(=O)Nc2ccc(C)c(C)c2)cc1OC	n	n	x	x	n	n
N#Cc1cccc(NC(=O)N2CCC(c3nc4c(nnn4Cc4cccc(Cl)c4)c(=O)[nH]3)CC2)c1	n	n	u	-63	n	n
O=C(NCCS(=O)(=O)N1CCN(c2ccc(F)cc2)CC1)C12CC3CC(CC(C3)C1)C2	n	18.4µM	n	n	n	16.4µM
COc1ccc(C(=O)c2ccccc2Cl)cc1	n	n	n	n	n	n
O=C(N/N=C/c1ccco1)C1CC1c1ccccc1 (stereo not given)	n	n	n	n	n	n
O=C(CSc1nc2ccccc2c(=O)n1-c1ccc(F)cc1)Nc1ccc(C(=O)O)cc1	n	n	n	n	n	n
Cc1cccc(N2CCN(C(=O)CNC(=O)c3cccc([N+](=O)[O-])c3)CC2)c1C	n	u	n	n	n	18.4µM
COc1ccc(-c2cc(-c3ccc(OC)c(OC)c3)n[nH]2)c(O)c1	n	25.9µM	n	n	n	20.6µM
NNc1nc(C(F)(F)F)nc2ccccc12	n	n	n	n	n	n
COc1ccc2c(Sc3ccccc3)c(C(=O)NCc3ccc(OC(C)C)cc3)[nH]c2c1	n	u	x	x	n	u
CC(C)(C)c1ccc(C(=O)C[n+]2ccc(Cl)c3ccc(Cl)cc32)cc1	n	0.891µM	x	x	u	0.355µM
CC1(C(=O)NS(=O)(=O)c2cccc(Cl)c2)CCN1C(=O)c1ccccc1 (stereo not given)	n	n	x	n	n	n
COc1ccc(-n2nc(C(=O)NCC(=O)Nc3cc(Cl)c(OC)cc3OC)c3ccccc3c2=O)cc1	n	n	n	n	n	n
COc1ccc(-c2nc(SC(C)C(=O)NC3CC3)n[nH]2)cc1 (stereo not given)	n	n	n	n	u	n
O=C(Nc1ccc2c(c1)OCCO2)C(CCc1ccccc1)N1CCN(C/C=C/c2ccccc2)CC1 (stereo not given)	n	u	x	u	u	u
CCC(=O)N1CCc2cc(S(=O)(=O)NCCC(=O)Nc3ccc(N(CC)CC)cc3C)ccc21	n	u	x	x	n	23µM
COc1ccc(C(=O)c2cnc3cc4c(cc3c2C)OCO4)cc1	n	u	n	-56	n	u
CCOC(=O)N1CCC2(CC1)OC(=O)C(C)=C2C(=O)NCc1cccc(OC)c1	n	n	x	x	n	u
CCSCCCn1[nH]c2ccccc2c1=O	n	u	x	n	n	u
CNC(=O)/C=C1\NC(C)(C)Cc2c1ccc1ccccc21	n	20.6µM	n	-67.2	n	20.6µM
O=C(CN1CCN(C(=O)N2CCOCC2)CC1)Nc1ccc(Br)cc1	n	n	n	n	n	n
